The list is not random: actives were taken first. Their share in the collection is about 4.2%.
VDR inhibitor: Inhibitors of the vitamin D receptor (VDR): qHTS. Vitamin D3 receptor (Homo sapiens), P11473. VDR-SRC2-3 peptide fluorescence polarization, 2 h. Potency, µM, usual class: inhibitors. 0.93% of 400,000 active. AID 504847, 2011
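Inhibition of the VDR/SRC2-3 peptide interaction is quantified by fluorescence polarization. Compounds (23 nl, pintool) incubate with the reagents for 2 hours at ambient room temperature.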
Sfp inh: qHTS Assay for Inhibitors of Bacillus subtilis Sfp phosphopantetheinyl transferase (PPTase); 4'-phosphopantetheinyl transferase ffp (Bacillus subtilis), Q9F4F7; Biochemical Sfp PPTase activity, qHTS; Potency, µM, hits mostly inhibitors; 3.5% of 310,000 active; AID 1490, 2009;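 also: the enzyme is Sfp with the accession as filed and its product quenches rhodamine fluorescence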
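Buffer: 50 mM Hepes-Na pH 7.6, 10 mM MgCl2, 0.01% Nonidet P-40, 0.01% BSA. Enzyme 15 nM, pre-exposed to compound 15 min; substrates then added and fluorescence change tracked over 30 min.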
12-LOX inh: Primary qHTS assay for inhibitors of human arachidonate 12S-lipoxygenase (ALOX12): Round 2. Potency, µM (top dose mostly 108 µM), hits mostly inhibitors. 1.1% of 580,000 active. Polyunsaturated fatty acid lipoxygenase ALOX12 (Homo sapiens), P18054. purified 12hLO, xylenol orange hydroperoxide absorbance
Target sequence (P18054 whole entry, looked up): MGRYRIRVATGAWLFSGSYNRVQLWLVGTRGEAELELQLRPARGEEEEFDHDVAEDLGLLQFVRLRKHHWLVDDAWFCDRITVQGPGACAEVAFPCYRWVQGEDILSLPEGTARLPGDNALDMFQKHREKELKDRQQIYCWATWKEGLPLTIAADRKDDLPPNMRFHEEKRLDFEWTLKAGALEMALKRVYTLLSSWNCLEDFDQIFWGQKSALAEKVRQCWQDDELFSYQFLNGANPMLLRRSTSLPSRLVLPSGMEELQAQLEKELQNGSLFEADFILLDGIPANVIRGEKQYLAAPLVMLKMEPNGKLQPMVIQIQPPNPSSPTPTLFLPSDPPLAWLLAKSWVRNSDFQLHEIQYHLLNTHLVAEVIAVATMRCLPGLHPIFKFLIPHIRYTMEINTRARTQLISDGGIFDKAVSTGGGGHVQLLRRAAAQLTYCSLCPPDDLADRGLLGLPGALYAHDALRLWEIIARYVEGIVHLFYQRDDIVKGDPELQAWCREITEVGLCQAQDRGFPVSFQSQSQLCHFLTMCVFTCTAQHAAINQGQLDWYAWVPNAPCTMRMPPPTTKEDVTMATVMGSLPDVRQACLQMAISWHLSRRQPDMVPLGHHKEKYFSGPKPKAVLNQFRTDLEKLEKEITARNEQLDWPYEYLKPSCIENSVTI
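Purified human 12hLO at 150 nM in 25 mM Hepes, 0.01% Triton X-100, pH 7.0, preincubated 15 min at room temperature with compound. Reaction started with 40 uM arachidonic acid, 30 min at room temperature. Hydroperoxide measured by Fe-xylenol orange, 573/405 nm absorbance ratio.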
PLK1 PBD inh: qHTS for Inhibitors of PLK1-PDB (polo-like kinase 1 - polo-box domain): Primary Screen; Serine/threonine-protein kinase PLK1 (Homo sapiens), P53350; Plk1 PBD binding of FITC phosphopeptide, fluorescence polarization; Potency, µM, most hits filed as inhibitors; 2.8% of 360,000 active; AID 720504, 2013; also: series mostly up to about 57 µM; nearly all actives have a fitted effect of over 65% in size
Each line names hits and unclear results; the compound was inactive in the other large screens. Calls follow the shape of the dose curve; as a rule, active = well fitted curve in the direction sought with a large enough effect; inconclusive = small, poorly fitted or top-dose-only effect, or another doubt; inactive = no such curve, though single readings can be large; an effect the other way counts as inactive or inconclusive.

CC(NC(=O)Cn1nc(C(=O)O)c2ccccc2c1=O)c1ccccc1 (stereo not given)	PLK1 PBD inh 30µM
O=c1c(-c2ccccc2)c1-c1ccccc1	VDR inhibitor 45µM (no result: PLK1 PBD inh)
COc1cc(OC)cc(C(=O)N2[C@@H]3CC[C@H]2CC(NC(=O)c2ccc(F)cc2)C3)c1 (stereo not given in full)	none (no result: VDR inhibitor, Sfp inh, PLK1 PBD inh)
CN(C)c1nc(C2CC(N)C2)cc(N(C)Cc2cnn(C)c2)n1 (stereo not given)	none (no result: VDR inhibitor, Sfp inh, PLK1 PBD inh)
CC1CN(C(=O)CS(=O)(=O)Cc2ccccc2)CC(C)O1 (stereo not given)	none
Cc1cc(C)n(-c2nnc(C)n2NS(=O)(=O)c2ccc(F)cc2)n1	none
COc1cccc(NC(=O)NCc2ccccc2F)c1	VDR inhibitor inconclusive, PLK1 PBD inh 11.9µM
C/C(=N\NC(N)=S)c1ccc2c(c1)OCCO2	12-LOX inh inconclusive
Cc1ccc2c(c1)C(=O)C(=O)N2CCOc1ccccc1	VDR inhibitor 79µM
CCCCNC(=O)N1CCc2ccccc2C1	VDR inhibitor inconclusive, PLK1 PBD inh 30µM
COc1ccccc1NC(=O)CCNS(=O)(=O)c1ccc2[nH]c(=O)oc2c1	VDR inhibitor inconclusive, PLK1 PBD inh 29.9µM
CCCn1nnc(NC(=S)NC(=O)C(C)(C)C)n1	Sfp inh 50µM, 12-LOX inh inconclusive
CCOC(=O)c1ccc(C(=S)N2CCCC2)cc1	Sfp inh 40µM, 12-LOX inh inconclusive, PLK1 PBD inh 7.5µM
N#CC1=C2SCN(Cc3ccco3)CN2C(=O)CC1c1ccc(Cl)cc1 (stereo not given)	VDR inhibitor inconclusive, Sfp inh 2.5µM, 12-LOX inh inconclusive, PLK1 PBD inh 27µM
CCCOC(=O)C1[C@H]2C(=O)N(Cc3ccco3)C[C@]23C=C[C@H]1O3 (stereo not given in full)	Sfp inh inconclusive
O=[N+]([O-])c1cccc(-c2csc(N/N=C/c3cccc(O)c3)n2)c1	Sfp inh 50µM
CCCN1C(=O)/C(=C/c2ccncc2)SC1=S	VDR inhibitor inconclusive, Sfp inh 56µM
CC(=O)Nc1ccc(-c2csc(Nc3ccc(Br)cc3)n2)cc1	none (no result: VDR inhibitor, Sfp inh, PLK1 PBD inh)
CC1(CC(=O)N/N=C/c2ccc(-c3ccc(Cl)cc3)o2)OCCO1	none
CCn1cc(/C=C(\NC(=O)c2ccc(OC)c(OC)c2)C(=O)N2CCN(C)CC2)c2ccccc21	VDR inhibitor inconclusive, PLK1 PBD inh 26.7µM
Cc1ccc([N+](=O)[O-])cc1-c1ccc(/C=N\n2nnnc2N)o1	none
CC(=O)Nc1ccc2c(c1)C(C)(C)C(C)N2C (stereo not given)	VDR inhibitor 44.7µM
CN(C)c1ccc(/C=C(\C#N)C(=O)c2ccccc2)cc1	none
CCS(=O)(=O)N1CCC(C(=O)NCc2cccnc2)CC1	none
CC(=O)C1=CCC(c2ccc(C)o2)N(S(=O)(=O)c2ccc(C)cc2)C1 (stereo not given)	12-LOX inh 10µM (no result: VDR inhibitor, Sfp inh)
COc1ccc(-c2cnc3c(NC=O)cc(-c4cc(OC)c(OC)c(OC)c4)cn23)cc1OC	none (no result: VDR inhibitor, Sfp inh)
C/C(=N\Nc1nc(N2CCCCCC2)nc(N2CCCCCC2)n1)c1ccccc1	none
CC(=O)c1ccc(NS(=O)(=O)c2ccc(N)cc2)cc1	VDR inhibitor inconclusive, PLK1 PBD inh 30µM
O=S1(=O)CCN(Cc2cccc(Cl)c2)CC1	none
CCOC(=S)NC(=O)c1sc2ccccc2c1Cl	Sfp inh 45µM, PLK1 PBD inh inconclusive
Fc1ccc(NC(=S)NCCC(c2ccccc2)c2ccccc2)cc1Cl	12-LOX inh 25µM (no result: VDR inhibitor, Sfp inh, PLK1 PBD inh)
Cc1cc(C)cc(NCC(=O)Nc2c(C)cccc2C)c1	none
Oc1ccccc1Nc1nc(NCc2ccco2)c2ccccc2n1	Sfp inh 25µM
CN(CC(=O)Nc1ccc(F)cc1)C(=O)c1cc2c(s1)CCCCC2	none (no result: Sfp inh)
CCOC(=O)c1c(NC(=O)COC(=O)c2ccccn2)sc(C)c1C	12-LOX inh inconclusive (no result: Sfp inh)
CNC(=O)[C@@H](C1CCCCC1)N1CCC[C@H]1C(=O)N1CCN(C)CC1	none (no result: VDR inhibitor, Sfp inh, PLK1 PBD inh)
COc1ccc2cc1Oc1ccc(cc1)C[C@H]1c3cc(c(OC)cc3CCN1C)Oc1c(OC)c(OC)cc3c1[C@@H](C2)N(C)CC3	none
CCC(=O)N(Cc1ccco1)c1nc(C(=O)Nc2ccc(Cl)cc2)c(C)s1	VDR inhibitor inconclusive, Sfp inh 20µM, 12-LOX inh inconclusive, PLK1 PBD inh inconclusive
Cn1cnc(C(=O)N2CCc3ccccc3C2)c1C(=O)N1CCc2ccccc2C1	12-LOX inh inconclusive, PLK1 PBD inh 21µM (no result: Sfp inh)
CCn1nc(C)c(CNC(=O)c2cc(COc3ccccc3SC)on2)c1C	Sfp inh inconclusive
O=C(/C=C/c1ccc(O)c(O)c1)OC1C(O)CC(OC(=O)/C=C/c2ccc(O)c(O)c2)(C(=O)O)CC1O (stereo not given)	Sfp inh 44.7µM
Cc1ccc(C)n1C1C(=O)N(Cc2ccc(C(C)C)cc2)c2c(F)cccc21 (stereo not given)	12-LOX inh 32µM (no result: VDR inhibitor, Sfp inh, PLK1 PBD inh)
Cc1ccc(C)c(S(=O)(=O)N2CCCOC2CNC(=O)C(=O)NCc2ccc3c(c2)OCO3)c1 (stereo not given)	none
CCOCCCn1c(SCC(=O)NCCCOC)nc2c(sc3ccccc32)c1=O	none (no result: Sfp inh, PLK1 PBD inh)
COc1cccc(-c2nnc3sc(-c4ccccn4)nn23)c1	PLK1 PBD inh 27µM
O=C(CCc1nc2ccccc2s1)NCC(=O)N1CCCCCCNC(=O)CC1c1ccccc1 (stereo not given)	none (no result: VDR inhibitor, Sfp inh, PLK1 PBD inh)
CCOC(=O)C1=C(N)Oc2ccc(Br)cc2C1C(C#N)C(=O)OCC (stereo not given)	VDR inhibitor 5.6µM, 12-LOX inh inconclusive (no result: PLK1 PBD inh)
O=C(O)CCCN1C(=O)/C(=C\c2ccc(-c3nc4ccccc4s3)o2)SC1=S	VDR inhibitor inconclusive, Sfp inh 50µM, 12-LOX inh 40µM, PLK1 PBD inh 11µM
O=C(c1ccc2c(c1)OCO2)N1CCN(c2ccc(Cl)cc2)CC1	12-LOX inh inconclusive
Cc1ccc(OCC(=O)c2ccc(Cl)s2)c([N+](=O)[O-])n1	VDR inhibitor inconclusive, Sfp inh 20µM, 12-LOX inh inconclusive, PLK1 PBD inh inconclusive
Oc1ccc(Cl)cc1N=Nc1ccccc1	none
Cc1[nH]c2ccccc2c(=O)c1CN1CCCCC1	none
COc1cc(/C=C(/C#N)C(=O)c2c(Cl)cccc2Cl)cc(OC)c1OC	12-LOX inh 0.5µM (no result: VDR inhibitor, Sfp inh, PLK1 PBD inh)
CSc1ncccc1C(=O)OCC(=O)NCc1ccccc1	none (no result: Sfp inh)
COc1ccc(NC(=O)C2=NN(C3CCS(=O)(=O)C3)C(=O)CC2)cn1 (stereo not given)	none
CCCCOC(=O)C(C)Nc1n[nH]c(=O)[nH]c1=O (stereo not given)	none
